# Compound activity as filed in PubChem BioAssay.
# Hits are enriched below; roughly 11% of the tested compounds scored in any of these assays.
# Pf growth 48h: P. falciparum growth inhibition at 48 hours (one generation) | P. falciparum luciferase growth in erythrocytes, 48 h | Potency, µM (top dose mostly 28.7 µM), for inactives: top-dose activity change, negative = inhibition, most hits filed as inhibitors | actives 5.9% (n = 310,000); further: on the % scale 0 is the no-effect control and ±100 the full control effect
#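 Firefly luciferase activity from engineered P. falciparum reports growth; inhibitors lower the luminescent signal. Cultures contained 2% hematocrit erythrocytes at 0.1% final parasitemia.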
# Sm TGR block: inhibitors of Schistosoma mansoni thioredoxin glutathione reductase | Potency, µM (series often up to 114 µM), for the others: at the highest dose activity change, negative = inhibition, usual class: inhibitors | purified TGR, DTNB reduction, TNB absorbance 405 nm | AID 485364 | actives 3% (n = 360,000) | Q962Y6; further: on the % scale 0 is the no-effect control and ±100 the full control effect; nearly all actives have a fitted effect of over 60% in size
#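 First, TGR (20 nM dispensed) and NADPH were mixed with compound. Second, a 15 min room-temperature incubation followed. Third, further NADPH and then DTNB were added to start the reaction. Finally, TNB absorbance was monitored kinetically.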
# NS1 function inh: blocks influenza NS1 protein function; Potency, µM (top dose mostly 46.1 µM), for the others: at the highest dose activity, positive = more growth; actives 0.4% (n = 270,000); AID 2326; calls by dose curve; further: actives are rising curves; nearly all actives have a fitted effect of over 50% in size
#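 Read-out: OD600 growth recovery of NS1-expressing budding yeast. Cells grown overnight at 30C in -URA glucose medium, washed, resuspended and diluted 1:100 in 2% galactose assay medium, pH 6.0. Same strain lacking NS1 served as positive control.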
# Pf growth 96h: P. falciparum growth inhibition at 96 hours; AID 504834; actives 6.9% (n = 320,000); Potency, µM (series often up to 28.7 µM), without a hit: at the highest dose activity change, negative = inhibition, actives largely listed as inhibitors; P. falciparum luciferase reporter growth, 96 h; further: on the % scale 0 is the no-effect control and ±100 the full control effect
#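 Plates of compound plus infected erythrocytes (2% hematocrit, 0.05% parasitemia final) incubate 96 hours, 37 C, 5% CO2. Detection reagent added; reduced luminescence from the parasites' luciferase reporter flags inhibition.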
# AMA1 RON2 block: disrupts binding of P. falciparum AMA1 to RON2; AlphaScreen AMA1-biotinylated RON2 peptide binding; Potency, µM (titrated, usually from 58.2 µM), for inactives: at the top dose activity change, negative = inhibition, actives largely listed as inhibitors; actives 0.2% (n = 360,000); AID 720542;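 further: 0% = vehicle wells and -100% = peptide control; nearly all actives have a fitted effect of over 45% in size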
#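 AMA1 (3D7) with his tag at 25 nM final met compounds first, then biotinylated RON2 peptide at 25 nM; detection used donor plus acceptor beads, 10 µg/mL apiece, read by AlphaScreen after 30 min at room temperature.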
# An asterisk follows results filed as active; ? = inconclusive; nt = no result shown; ! = not active in a repeat; [ ] = another dose, or the depositor's remark. Unless noted, the call rests on the fitted dose curve; in most records, active means well fitted curve in the direction sought with a large enough effect; inconclusive means small, poorly fitted or top-dose-only effect, or another doubt; inactive means no such curve, though single readings can be large; an effect the other way counts as inactive or inconclusive. Potency means the concentration at half of the fitted maximal effect.
SMILES,Pf growth 48h,Sm TGR block,NS1 function inh,Pf growth 96h,AMA1 RON2 block
COC(=O)c1ccccc1NC(=O)c1onc(C)c1Cl,31.4%,-1.7%,-0.3%,5.22µM*,6.9%
Cc1cc(C)nc(SCCn2c(N3CCOCC3)nc3c2c(=O)[nH]c(=O)n3C)n1,11.1%,2.4%,nt,?,-17.9%
Cc1sc2nc(SCC(=O)N(C)c3ccccc3)n(C)c(=O)c2c1C,8.28µM*,0.7%,-4.6%,-3.0%,4.5%
Cn1c(C(=O)N2CCC(C(=O)N3CCN(Cc4ccc5c(c4)OCO5)CC3)CC2)cc2sccc21,?,-20.8%,-21.3%,10.4µM*,-3.4%
COc1cccc(C2C(C(=O)Nc3ccccc3)=C(C)N=c3s/c(=C/c4ccc(OCC(=O)O)cc4)c(=O)n32)c1 (centres undefined),7.38µM*,-6.1%,?,1.17µM*,2.4%
COc1cnc(N(C)C)nc1Sc1ccc(Cl)cc1,-16.5%,11.7%,-45.7%,61.2%,-15.3%
Cn1c(SCCCC(=O)c2ccc(F)cc2)nnc1-c1ccncc1,?,8.0%,-12.0%,10.4µM*,2.6%
CCOC(=O)c1cc2c(=O)n3ccccc3nc2n(Cc2ccco2)c1=NC(=O)c1ccc(OC)cc1OC,?,31.6µM*,nt,?,-1.2%
Cc1ccc(NC(=O)CN2C(=O)N/C(=C/c3cc(C)n(-c4ccc(C(=O)O)cc4)c3C)C2=O)cc1,-18.8%,44.7µM*,nt,?,5.6%
Cc1cc(C(=O)CSc2nnnn2-c2ccccc2)c(C)n1-c1ccc2c(c1)OCO2,10.4µM*,-18.5%,?,8.28µM*,-25.7%
CCC(C)/C=C/C1=CC2=C(Cl)C(=O)C3(C)OC(=O)C(C(=O)C(C)C(C)O)C3C2=CO1 (centres undefined),-3.1%,50.1µM*,2.6%,67.7%,-11.8%
CCC(=O)Nc1ccc(NC(=S)NC(=O)Cc2ccccc2)cc1,-11.8%,?,-2.5%,-10.4%,13.6%
Cc1cc(NC(=O)C(C)SCC(=O)Nc2cc(C(F)(F)F)ccc2N2CCOCC2)no1 (centres undefined),-7.9%,7.4%,nt,?,-12.1%
Cc1cc(C)n(-c2nc3ccccc3c(=O)n2OCc2ccc(F)cc2)n1,?,-9.0%,-32.9%,8.28µM*,0.9%
O=C1NC[C@H](CCCCN2CCN(CC3CCCCC3)C(=O)C2=O)N(Cc2ccccc2)C1=O,nt,nt,nt,nt,0.8%
Cc1cc(C)c(OCC(=O)N/N=C/c2ccc3c(c2)OCO3)c(C)c1,10.2%,4.6%,-13.1%,11.7µM*,-12.6%
COc1ccc(C)cc1N(C(=O)c1ccccc1)c1nc2ccccc2s1,11.7µM*,-0.6%,6.9%,13.1µM*,-15.1%
Cc1cc(CC(C)C)n(-c2nc3ccccc3c(=O)n2OCC(=O)N(C)C)n1,-8.9%,-27.4%,-52.7%,0.0%,14.1%
Cc1ccc(C(=O)N2CCN(S(=O)(=O)c3ccc(Br)cc3)CC2)o1,6.57µM*,-0.7%,-20.7%,?,-11.8%
Cc1ccc(NC(=O)C2CCCN2C(=O)OCc2ccccc2)c(C)c1 (centres undefined),0.3%,14.9%,-1.2%,-0.6%,-6.8%
Cn1c(CCN2CCCCC2)nc2cc(NC(=O)COc3ccc(Cl)cc3)ccc21,?,-3.4%,-0.2%,?,4.2%
O=C(CNC(=O)c1ccc(F)cc1)N/N=C/c1cc(Br)ccc1OCc1ccccc1,2.2%,3.9%,?,?,31.7%
COc1ccc(-n2nc3ccc(NC(=O)c4ccc(-c5cc(Cl)ccc5Cl)o4)cc3n2)cc1,nt,-25.1%,nt,nt,nt
O=C(CCCn1c(SCC(=O)c2ccc(O)c(O)c2)nc2ccccc2c1=O)NCC1CCCO1 (centres undefined),9.28µM*,0.0%,-5.6%,?,-3.5%
CC(C)c1ccccc1OCC(=O)Nc1ccccc1C(=O)N1CCOCC1,?,-19.4%,7.5%,35.8%,4.8%
SMILES,Pf growth 48h,Sm TGR block,NS1 function inh,Pf growth 96h,AMA1 RON2 block
Cc1cccc(C(=O)NNC(=O)c2ccc(NC(=O)C(C)(C)C)cc2)c1,34.0%,3.7%,-23.2%,-31.8%,-4.4%
NC(=O)COc1c(-c2ccc(Br)o2)oc2ccccc2c1=O,4.4%,?,-8.7%,51.5%,4.5%
CN1CCN(CC(=O)N2CCn3c4c(c5cc(C6CCCCC6)ccc53)CCCC42)CC1 (centres undefined),7.38µM*,-1.2%,-75.2%,?,?
O=C(Cn1cc(S(=O)(=O)c2ccccc2)c(=O)c2cc3c(cc21)OCO3)Nc1ccccc1,nt,-11.7%,nt,nt,nt
O=C(NCc1ccco1)C1CC(c2ccccc2C(F)(F)F)=NO1 (centres undefined),35.6%,20µM*,-5.0%,31.6%,-1.3%
CCc1nc2ccc(C(=O)NCCOc3ccc(OC)cc3)cn2c1N(C)C(=O)C1CCCCC1,nt,nt,nt,nt,-3.4%
N#C/C(=C\C=C\c1ccccc1[N+](=O)[O-])C(=O)NCc1ccccc1,3.7µM*,3.5%,-3.7%,1.85µM*,-16.2%
Cc1nc([N+](=O)[O-])c(N2CCN(Cc3ccccc3)CC2)n1Cc1ccccc1,nt,-1.7%,-0.8%,16.5µM*,-17.1%
CSc1cccc(NC(=O)C2C3C=CC4(O3)C2C(=O)N(CCN2CCOCC2)C4C(=O)NC2CCCCC2)c1 (centres undefined),-12.2%,?,-4.0%,?,-3.9%
Cc1cc(OC(C)C(=O)NCc2ccccn2)c2c(C)cc(=O)oc2c1 (centres undefined),1.65µM*,1.5%,2.2%,3.7µM*,53.0%
O=C1OC(NC(=O)c2ccccc2)C(n2cc(CO)nn2)=C1Cl (centres undefined),-6.5%,0.794µM*,-6.4%,?,-2.0%
CCOC(=O)c1ccc(N2C(=O)C(CC(=O)NC)N(CCc3ccc(OC)c(OC)c3)C2=S)cc1 (centres undefined),13.1µM*,?,-3.0%,1.7%,?
C[C@H](NC(=O)c1nc[nH]c1C(=O)N1CCN(c2ccccc2)CC1)c1ccccc1,33.6%,-7.3%,nt,-1.4%,59.2%
COc1ccc(C)cc1NC(=O)Cn1c(=O)c(C(F)(F)F)nc2ccccc21,nt,7.7%,nt,nt,nt
O=C(c1ccc(F)cc1F)N1CCN(c2ncccn2)CC1,36.3%,-19.0%,6.7%,122.7%,1.7%
COc1cc(NC(=O)CN(C)S(=O)(=O)c2ccc3c(c2)CC(C)N3C(C)=O)cc(OC)c1 (centres undefined),0.0%,2.5%,8.9%,?,-0.6%
Cc1ccccc1Cn1c(=O)n(Cc2ccc(Cl)cc2)c(=O)c2cccnc21,nt,2.0%,nt,nt,nt
C/C(=N\NC(=O)c1cc(-c2cccc(OC(C)C)c2)nc2ccccc12)c1cccnc1,?,1.8%,13.4%,13.1µM*,77.5%
O=C(NCc1ccc2c(c1)OCO2)c1ccc(-n2cnnn2)cc1,13.4%,5.4%,-6.3%,1.65µM*,-13.6%
CCOc1ccc(NC(=O)CC2C(=O)N(c3ccccc3)C(=O)N2C2CCCC2)cc1 (centres undefined),nt,50.1µM*,nt,nt,nt
COc1cccc(NC(=O)CSc2nc(=O)n(Cc3ccco3)c3c2CCC3)c1,nt,0.1%,nt,nt,nt
